Results on 9 compounds are retold here after PubChem BioAssay.

Experiment [1] can be described thus: reducers of endogenous Her2 protein level, primary screen, SKBR3 breast tumor cells, AlphaScreen, ATP viability (AID 461;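 active means Her2 level under about 52% in both replicate screens, with viability over 70% of control, limit read from the data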;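 on Her2 level: lower value means less Her2 protein in the cells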;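 on viability: percent of carrier control wells set as 100% viability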). As to conditions: 18-24 h, measured here: SKBR3 viability, ATP luminescence, at 10 µM. For orientation: Alpha assays give light when donor and acceptor beads are brought close together.
Experiment [2] has as its target Receptor tyrosine-protein kinase erbB-2 (Homo sapiens) (UniProt P04626). The description is as above. To be noted: 18-24 h, at 10 µM, stronger effect = lower value.
A short description of experiment [3]: SK-BR-3 cell growth inhibitors, pilot screen, 24 h, human (AID 572;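 active means viability at or below 10% of carrier control in both of two separate runs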;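 further: compound exposure lasted between 18 and 24 h rather than exactly 24 h; 100% = carrier-treated control wells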). As to conditions: SK-BR-3 viability, CellTiter-Glo luminescence, at 10 µM, stronger effect = lower value. Background: In ATP-based viability assays light output follows the ATP content of the culture.
Experiment [4] can be described thus: HUVEC growth inhibition – cell-based, human, primary screen (AID 575;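 active means viability at or below 30% in both replicate assays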;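 further: 100% = median of untreated cell wells with 0.1% DMSO on each plate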). To be noted: HUVEC proliferation, CellTiter-Glo luminescence, 72 h; at 10 µM; stronger effect = lower value.
A short description of experiment [5]: growth inhibitors of H69AR lung tumor, primary screen, human, duplicate replicates (AID 580;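 active means viability at or under a set limit in both replicates, limit being median viability minus 3 SD, cut at about 48% in these data, passing the limit was not always enough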;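 further: 100% = mean luminescence of untreated wells and 0% = no signal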). As to conditions: H69AR lung tumor cells viability, ATP luminescence, 72 h; at 10 µM; stronger effect = lower value.
A short description of experiment [6]: reversal of MRP1-mediated doxorubicin resistance, pilot screen, H69AR cells, doxorubicin co-treatment (AID 601;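 active means viability loss from added drug above about 55%, and viability with drug at most 40%, in both replicates, limit read from the data, passing the limit was not always enough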). To be noted: CellTiter-Glo, 72 h, at 10 µM; for differential viability (reversal): stronger effect = higher value.
The nature of experiment [7]: 384-well plate pilot, post-Golgi transport modulator project, inhibition of yeast transport mutant growth (AID 636; in the data active means inhibition above about 31%). As to conditions: absorbance 615 nm, about 18 h, stronger effect = higher value.
Experiment [8] in a line: growth suppression of yeast trafficking mutant, preliminary HTS, modulators of trafficking downstream of Golgi apparatus project, 1536-format plate, OD 615 nm (AID 637; in the data active means inhibition above about 30%). As to conditions: yeast transport mutant growth, absorbance 615 nm, 18 h; stronger effect = higher value.
Experiment [9] can be described thus: OD615 S. cerevisiae growth inhibition, permissive medium, pilot counter-assay, permissive growth control for S. cerevisiae lifespan shortening project (AID 705;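 active means growth inhibition above 25% in both replicates, a cutoff set 3 SD above the mean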). As to conditions: OD615, 24 h, at 10 µM, stronger effect = higher value.
Experiment [10] is described as follows: Restrictive medium S. cerevisiae growth inhibition, OD615, pilot screen of yeast lifespan reduction project, restrictive growth control (AID 706;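 active means growth inhibition above a set limit, 3 SD over mean compound inhibition, in both replicates, cut at about 43% in these data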;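 further: modified DeaD lifespan yeast strain shifted to restrictive glucose medium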). As to conditions: OD615, 48 h, at 10 µM, stronger effect = higher value.
Experiment [11] can be described thus: viability gain of MRP-1-high H69AR cells under doxorubicin, pilot screen, MRP-1 activator project, CellTiter-Glo, duplicate (AID 807;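 active means viability increase at or above a cutoff of the median across tested compounds plus 3 SD, cut at about 8.5% in these data, passing the limit was not always enough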;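 further: compound pretreatment 18-22 h then 72 h combined with doxorubicin; 0% = doxorubicin alone and 100% = vehicle without doxorubicin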). To be noted: H69AR viability with doxorubicin, CellTiter-Glo luminescence; at 10 µM; stronger effect = higher value.
Experiment [12] is described as follows: growth suppression of beta-catenin knockout HCT116, pilot screen, human colon tumor cells (AID 823;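 active means cell viability at or below a set limit in both duplicate runs, the limit being the all-compound median minus 4 SD, cut at about 23% in these data, passing the limit was not always enough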;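 further: 0% = wells killed by 20 µM Hyamine and 100% = untreated DMSO cell wells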). To be noted: CellTiter-Glo, 60 h, at 10 µM, stronger effect = lower value.
A short description of experiment [13]: growth suppression of PTEN-deleted HCT116, pilot screen, cell-based, HCT116 clonal line, CellTiter-Glo (AID 824;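 active means viability at or below 27.92% in each of two runs, the all-compound median minus 4 SD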;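 further: 0% = 20 µM Hyamine control and 100% = vehicle cell control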). To be noted: 60 h, at 10 µM, stronger effect = lower value.
The nature of experiment [14]: inhibitors of the yeast RAM network, pilot screen, dse1pr::URA3 reporter, 5-FOA selection (AID 869).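 Further: 0% = DMSO wells with no growth and 100% = 10 µM 1-NA-PP1 with full growth; RAM network block rescues cells from 5-FOA so hits raise OD615 growth.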 As to conditions: S. cerevisiae dse1pr::URA3 5-FOA growth, OD615, 2 d; at 10 µM; stronger effect = higher value; strain carries analog-sensitive mutant Cbk1 kinase.
The nature of experiment [15]: RAM signaling pathway blockade in yeast – S. cerevisiae, Pdr1DBD-CYC8 efflux-inhibited sensitized strain, primary screen (AID 1298;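 active means RAM network inhibition above 8.4% in each of two replicates, 3 SD over the compound average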;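 further: 0% = DMSO untreated cells without growth and 100% = 10 µM 1-NA-PP1 full growth; higher means more yeast growth rescued from 5-FOA killing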). To be noted: S. cerevisiae cbk1-as DSE1-URA3 strain, 5-FOA growth OD615, 2 d; at 50 µM; stronger effect = higher value.
Where [16] appears, read: H69AR cells + 2 uM doxorubicin, measured here: viability with 2 uM doxorubicin, stronger effect = lower value.
The mark [17] stands for this setting: H69AR cells, compound alone cytotoxicity.

Each structure is given as a SMILES string. Records with an inconclusive call do not appear. Active and inactive are the calls of the source.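 How the source made its calls, unless noted: active means inhibition over a set limit, the all-compound mean plus 3 SD, in both replicate runs; inconclusive means over that limit in just one replicate run; inactive means at or under that limit in both runs.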

Chain of Receptor tyrosine-protein kinase erbB-2 (Homo sapiens) (P04626 whole entry, looked up): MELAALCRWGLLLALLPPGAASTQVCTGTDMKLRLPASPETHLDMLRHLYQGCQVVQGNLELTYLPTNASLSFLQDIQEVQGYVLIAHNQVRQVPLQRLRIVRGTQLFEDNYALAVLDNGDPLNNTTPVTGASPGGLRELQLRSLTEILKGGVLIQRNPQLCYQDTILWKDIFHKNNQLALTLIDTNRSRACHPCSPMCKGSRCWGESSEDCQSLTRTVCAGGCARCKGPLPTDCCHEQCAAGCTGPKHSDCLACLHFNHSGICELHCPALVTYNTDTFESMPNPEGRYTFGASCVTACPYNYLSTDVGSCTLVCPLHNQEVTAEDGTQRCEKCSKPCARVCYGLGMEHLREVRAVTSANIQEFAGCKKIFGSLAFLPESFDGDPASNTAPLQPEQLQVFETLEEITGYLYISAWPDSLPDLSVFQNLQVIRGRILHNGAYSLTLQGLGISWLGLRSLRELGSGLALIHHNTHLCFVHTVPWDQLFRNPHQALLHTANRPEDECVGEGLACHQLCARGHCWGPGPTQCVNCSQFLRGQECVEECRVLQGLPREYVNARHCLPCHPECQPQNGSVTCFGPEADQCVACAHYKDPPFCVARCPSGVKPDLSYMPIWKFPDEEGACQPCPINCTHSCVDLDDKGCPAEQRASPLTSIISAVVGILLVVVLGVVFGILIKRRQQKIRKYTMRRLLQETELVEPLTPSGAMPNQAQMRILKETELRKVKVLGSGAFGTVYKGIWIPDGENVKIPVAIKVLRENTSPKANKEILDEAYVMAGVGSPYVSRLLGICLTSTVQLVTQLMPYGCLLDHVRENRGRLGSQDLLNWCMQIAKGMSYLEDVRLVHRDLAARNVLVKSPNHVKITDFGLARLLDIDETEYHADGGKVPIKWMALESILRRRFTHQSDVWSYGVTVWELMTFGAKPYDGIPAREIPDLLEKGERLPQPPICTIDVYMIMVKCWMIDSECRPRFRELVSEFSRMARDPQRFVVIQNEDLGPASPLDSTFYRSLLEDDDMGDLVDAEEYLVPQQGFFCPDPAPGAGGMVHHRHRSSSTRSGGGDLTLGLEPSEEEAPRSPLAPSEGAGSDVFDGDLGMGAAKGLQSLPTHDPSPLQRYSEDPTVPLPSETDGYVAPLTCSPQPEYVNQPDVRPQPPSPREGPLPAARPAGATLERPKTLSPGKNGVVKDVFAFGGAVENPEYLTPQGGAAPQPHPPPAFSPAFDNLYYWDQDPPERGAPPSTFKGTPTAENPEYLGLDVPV

As a reminder, the viability is a read-out of living cells in per cent, often relative to untreated cells. Broadly, the inhibition is the drop in the measured response relative to a control, in per cent. On to `CCOC(=O)c1ccccc1NC(=O)c1cccnc1`, for which the viability in [1] was 83%; in experiment [3], 83% (inactive); in experiment [4], 94.8% (inactive); in [5], 96.1% (inactive); in [6] (setting [16]), 94.4%; in [6] (setting [17]), 96.1%. In addition, the values for the viability in experiment [12] and in [13] were 104% (inactive) and 102% (inactive), respectively. The Her2 level in experiment [2] is 117% (inactive). In addition, the differential viability (reversal) in experiment [6] (H69AR cells + 2 uM doxorubicin) is 1.67% (inactive). Also, the inhibition in experiment [7] was 1.95% (inactive); in experiment [8], -4.59% (inactive); in experiment [14] it was 1.57% (inactive). Also, the values for the growth inhibition in [9] and in experiment [10] were -11.9% (inactive) and -21.3% (inactive), respectively. Also, the viability increase in experiment [11] is 0.06% (inactive). For the same compound, the RAM network inhibition in [15] was 2.22% (inactive).
As for `COc1cccc(C2CC(c3ccc(C)cc3)Nc3nc(N)nn32)c1` (stereo not drawn), the viability in experiment [1] is 88%; in [3], 88% (inactive); in experiment [4] it was 99.2% (inactive); in experiment [5], 97.9% (inactive); in [6] (setting [16]) it was 93.9%; in experiment [6] (setting [17]), 97.9%. The viability in experiment [12] was 98.6% (inactive); in experiment [13], 95.5% (inactive). Further, the Her2 level in experiment [2] is 98.5% (inactive). Also, the differential viability (reversal) in experiment [6] (H69AR cells + 2 uM doxorubicin) was 4.01% (inactive). Moreover, the inhibition was -0.4% (inactive) in [7], -5.9% (inactive) in experiment [8] and 0.515% (inactive) in experiment [14]. The growth inhibition in [9] is -2.17% (inactive); in experiment [10], 2.23% (inactive). The viability increase in experiment [11] was 0.54% (inactive). Further, the RAM network inhibition in experiment [15] is -0.56% (inactive).
As for `CC(=O)c1ccc(OCC(O)CN2CCN(CCO)CC2)cc1` (stereo not drawn), the viability was 116% in experiment [1]; 116% (inactive) in experiment [3]; 99.2% (inactive) in experiment [4]; 96.3% (inactive) in experiment [5]; 100% in [6] (setting [16]); 96.3% in experiment [6] (setting [17]). Moreover, the results for the viability in [12] and in experiment [13] were 99% (inactive) and 101% (inactive), respectively. Moreover, the Her2 level in [2] was 112% (inactive). Moreover, the differential viability (reversal) in [6] (H69AR cells + 2 uM doxorubicin) is -3.92% (inactive). Besides, the inhibition in experiment [7] is -5.73% (inactive); in experiment [8], 2.33% (inactive); in [14], 1.13% (inactive). Moreover, the growth inhibition was -1.98% (inactive) in [9] and 4.8% (inactive) in experiment [10]. Also, the viability increase in experiment [11] is 1.18% (inactive). The RAM network inhibition in [15] was 1.57% (inactive).
Take `COc1cccc(C2=NOC(C(=O)N3CCc4ccccc4C3)C2)c1` (stereo not drawn): the viability is 87% in experiment [1]; 87% (inactive) in [3]; 92.2% (inactive) in experiment [4]; 92% (inactive) in experiment [5]; 77.9% in experiment [6] (setting [16]); 92% in experiment [6] (setting [17]). The values for the viability in experiment [12] and in [13] were 104% (inactive) and 95.5% (inactive), respectively. For the same compound, the Her2 level in experiment [2] was 92.5% (inactive). In addition, the differential viability (reversal) in experiment [6] (H69AR cells + 2 uM doxorubicin) was 14.1% (inactive). For the same compound, the inhibition is -1.41% (inactive) in [7], -1.83% (inactive) in experiment [8] and -0.045% (inactive) in experiment [14]. The growth inhibition was -9.41% (inactive) in [9] and 4.4% (inactive) in experiment [10]. Besides, the viability increase in experiment [11] was -2.18% (inactive). The RAM network inhibition in experiment [15] is -2.13% (inactive).
Consider `CC1CCc2nn(CC(=O)NCCN3CCOCC3)cc2C1` (stereo not drawn), for which the viability was 101% in [1]; 101% (inactive) in experiment [3]; 98.6% (inactive) in experiment [4]; 89.4% (inactive) in [5]; 97.7% in [6] (setting [16]); 89.4% in experiment [6] (setting [17]). Besides, the viability was 108% (inactive) in experiment [12] and 101% (inactive) in [13]. In [2], the Her2 level is 113% (inactive). Moreover, the differential viability (reversal) in [6] (H69AR cells + 2 uM doxorubicin) is -8.26% (inactive). The values for the inhibition in experiment [7], in experiment [8] and in experiment [14] were -2.44% (inactive), -2.33% (inactive) and 0.965% (inactive), respectively. The growth inhibition in [9] is 2.41% (inactive); in experiment [10], 6.26% (inactive). Further, the viability increase in experiment [11] is 0.93% (inactive). In addition, the RAM network inhibition in [15] is 4.43% (inactive).
For the compound `Cc1cccc(-n2ncc3c(N(CCO)CCO)ncnc32)c1`, the viability in [1] was 97%; in experiment [3], 97% (inactive); in [4] it was 78.7% (inactive); in experiment [5] it was 90% (inactive); in experiment [6] (setting [16]), 78.7%; in experiment [6] (setting [17]), 90%. Moreover, the viability in experiment [12] was 94.9% (inactive); in [13], 101% (inactive). In addition, the Her2 level in experiment [2] is 91.5% (inactive). The differential viability (reversal) in [6] (H69AR cells + 2 uM doxorubicin) was 11.3% (inactive). The inhibition was -5.2% (inactive) in experiment [7], -1.97% (inactive) in experiment [8] and 2.43% (inactive) in experiment [14]. The growth inhibition in experiment [9] was -0.18% (inactive); in experiment [10], 0.945% (inactive). For the same compound, the viability increase in experiment [11] was -1.41% (inactive). Moreover, the RAM network inhibition in experiment [15] was -0.31% (inactive).
For the compound `Cc1nc2ccc(S(=O)(=O)NC(C(=O)N3CCCC3)C(C)C)cc2s1` (stereo not drawn), the viability in experiment [1] is 88.5%; in experiment [3] it was 88.5% (inactive); in experiment [4], 111% (inactive); in [5], 97.3% (inactive); in experiment [6] (setting [16]), 79.5%; in experiment [6] (setting [17]), 97.3%. The viability is 92.2% (inactive) in experiment [12] and 91.2% (inactive) in experiment [13]. Besides, the Her2 level in [2] was 106% (inactive). For the same compound, the differential viability (reversal) in experiment [6] (H69AR cells + 2 uM doxorubicin) was 17.8% (inactive). The inhibition was -1.92% (inactive) in experiment [7], -0.5% (inactive) in [8] and 2.62% (inactive) in experiment [14]. The growth inhibition in experiment [9] was 3.5% (inactive); in [10] it was 11.5% (inactive). Moreover, the viability increase in [11] is -2.03% (inactive). Besides, the RAM network inhibition in experiment [15] was 0.27% (inactive).
Regarding `COc1ccccc1-n1c(=O)[nH]c2c(C(N)=O)nc(-c3cccnc3)nc21`, the viability was 82.5% in experiment [1]; 82.5% (inactive) in experiment [3]; 73.7% (inactive) in experiment [4]; 69.9% (inactive) in experiment [5]; 75.6% in experiment [6] (setting [16]); 69.9% in experiment [6] (setting [17]). Also, the viability was 72.9% (inactive) in experiment [12] and 67.7% (inactive) in [13]. The Her2 level in experiment [2] was 88.5% (inactive). Further, the differential viability (reversal) in experiment [6] (H69AR cells + 2 uM doxorubicin) is -5.7% (inactive). Moreover, the inhibition was -3.2% (inactive) in experiment [7], -3.93% (inactive) in experiment [8] and 2.47% (inactive) in [14]. Also, the growth inhibition in [9] is -7.79% (inactive); in [10], -16.8% (inactive). For the same compound, the viability increase in [11] was -7.14% (inactive). In addition, the RAM network inhibition in experiment [15] is 4.37% (inactive).
Take `O=C(Cn1nc(Cc2ccncc2)c2ccccc2c1=O)N1CCc2ccccc2C1`: the viability in experiment [1] is 83%; in [3] it was 83% (inactive); in [4] it was 95.3% (inactive); in experiment [5], 96.5% (inactive); in [6] (setting [16]), 91.1%; in experiment [6] (setting [17]), 96.5%. The viability in experiment [12] and in experiment [13] was 103% (inactive) each time. Further, the Her2 level in experiment [2] is 100% (inactive). Also, the differential viability (reversal) in experiment [6] (H69AR cells + 2 uM doxorubicin) is 5.38% (inactive). Moreover, the figures for the inhibition in experiment [7], in [8] and in experiment [14] were -0.27% (inactive), -3.77% (inactive) and 1.33% (inactive), respectively. In addition, the growth inhibition in [9] was -1.69% (inactive); in experiment [10] it was 3.79% (inactive). In experiment [11], the viability increase was -2.78% (inactive). In addition, the RAM network inhibition in experiment [15] was 3% (inactive).
